Screening data: PubChem BioAssay, National Center for Advancing Translational Sciences (NCATS)
Sampled rows, rich in hits. Any-hit rate of the full collection: about 3.4%.
HTT ATP protect = cytoprotection in Huntington HTT-Q103 PC12 cell model; hit rate 0.14% among 230,000; AID 1471; Potency, µM (highest dose often 56.4 µM), for inactives: cytoprotection (ATP increase), hits mostly activators; PC12 HTT-Q103 induced, cytoprotection, ATP luminescence, 40 h; note: potency is the fitted concentration of half-maximal effect; % of control where 0% means no effect; nearly all actives have a fitted effect of over 45% in size
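Compounds added alongside 100 nM tebufenozide, which induces toxic Q103 huntingtin exon 1-GFP in stable PC12 cells; surviving cells quantified by luminescent ATP measurement. Medium: phenol red-free DMEM, 5% equine and 5% calf serum.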
IMPase Li cell = membrane-permeable IMPase blocker, potentiated with lithium. CHO-M1 cells, IP1 TR-FRET (IP-One), carbachol + lithium. hit rate 0.35% among 210,000. Potency, µM (doses to about 59.4 µM), without a hit: at the highest dose activity, negative = IMPase inhibition, usual class: inhibitors;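 note: IP1 builds up when IMPase is blocked and the TR-FRET signal falls; potency is the fitted concentration of half-maximal effect; plate controls were basal vehicle for no effect and high inhibitor control for full effect; nearly all actives have a fitted effect of over 50% in size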
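Lithium-sensitised IP1 accumulation assay; M1-expressing CHO cells treated 30 min at 37C with compound. Competitive antibody detection by time-resolved FRET followed a 10 min room-temperature lysis step.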
PNC assembly inh = blocks assembly of the perinucleolar compartment; PC3M PTB-GFP, PNC prevalence imaging, 16 h; active compounds read low; activity change (PNC), negative = inhibition, % at 10 µM; hit rate 3.1% among 140,000; AID 2417;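 active = readout at or below -70, meaning at least 70% loss of cells showing the perinucleolar compartment, a nuclear body marking cancer cells; inconclusive = readout between -30 and a set limit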;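 note: plate controls were DMSO wells for no effect and camptothecin positive control wells for full effect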
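Read-out is percentage of cells bearing a perinucleolar compartment, from automated 20x imaging of fixed, Hoechst-stained PC3M PTB-GFP cells. Cells were seeded 4 h, then exposed 16 h to compound (23 nl of library stock) in duplicate plates.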
NPSR antag = neuropeptide S receptor (human) antagonism, cAMP; CHO-NPSR cells, cAMP TR-FRET, antagonist mode; Potency, µM (doses to about 38.3 µM), without a hit: at the top dose activity change, negative = inhibition, usual class: inhibitors; hit rate 1% among 220,000; note: potency is the fitted concentration of half-maximal effect; % is set by controls: 0 for no effect and ±100 for the full control effect; nearly all actives have a fitted effect of over 50% in size
Target sequence (Q6W5P4 whole entry, looked up): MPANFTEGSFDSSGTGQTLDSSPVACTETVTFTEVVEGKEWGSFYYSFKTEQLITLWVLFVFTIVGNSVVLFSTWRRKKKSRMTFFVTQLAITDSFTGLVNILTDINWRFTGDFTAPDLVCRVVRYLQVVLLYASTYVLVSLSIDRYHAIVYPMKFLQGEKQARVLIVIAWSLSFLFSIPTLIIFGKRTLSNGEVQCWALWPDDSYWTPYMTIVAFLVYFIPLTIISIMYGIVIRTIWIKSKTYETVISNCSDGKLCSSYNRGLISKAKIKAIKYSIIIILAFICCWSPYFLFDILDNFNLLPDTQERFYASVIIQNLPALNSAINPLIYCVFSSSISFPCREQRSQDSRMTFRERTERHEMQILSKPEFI
HttQ103 aggreg = inhibitors of mutant huntingtin aggregate formation in PC12 cells; Potency, µM (titrated, usually from 46.1 µM), inactives show at the top dose activity change, negative = inhibition, most hits filed as inhibitors; hit rate 1.1% among 220,000; AID 1688; PC12 HttQ103-GFP aggregates, Acumen cytometry, 40 h; note: potency is the fitted concentration of half-maximal effect; % is set by controls: 0 for no effect and ±100 for the full control effect; nearly all actives have a fitted effect of over 60% in size
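Multiplexed with ATP-based cell death, this channel scores GFP aggregates in PC12 cells expressing inducible HTTex1-Q103-GFP. Induction used 100 nM tebufenozide; compounds were tested in concentration series.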
IMPase cell inh = IMPase inhibition in cells; CHO-M1 cells, IP1 accumulation, HTRF TR-FRET ratio; inhibition (IP1 accumulation), % at 46.1 µM; 120,000 tested, under 10 active; AID 901; active = well fitted curve in the direction sought with a large enough effect in the signal ratio, not every such curve was filed as active; inconclusive = small, poorly fitted or top-dose-only effect, or a change in a side signal; inactive = no such curve, though single readings can be large or run the other way; the % refers to the signal ratio;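 note: cells stimulated with carbachol in lithium chloride buffer; plate controls were DMSO basal wells for no effect and reference inhibitor wells for full effect; higher means more IMPase inhibition seen as more IP1 and lower FRET ratio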
Target sequence (P97697 whole entry, looked up): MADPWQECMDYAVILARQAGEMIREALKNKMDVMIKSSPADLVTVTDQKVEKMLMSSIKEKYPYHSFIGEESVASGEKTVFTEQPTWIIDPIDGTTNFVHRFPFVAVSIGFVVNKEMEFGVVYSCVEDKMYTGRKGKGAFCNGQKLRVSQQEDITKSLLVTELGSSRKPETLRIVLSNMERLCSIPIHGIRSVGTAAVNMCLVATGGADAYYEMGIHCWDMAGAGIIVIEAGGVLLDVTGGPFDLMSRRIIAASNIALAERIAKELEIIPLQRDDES
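Seeded CHO-M1 cells were dosed with compound at up to 46 uM, stimulated with carbachol for 30 min, then lysed in IP-One detection reagents. Higher IP1 lowers the TR-FRET signal.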
* = called active by the depositor; u = inconclusive; x = not tested or not shown; [ ] = dose if it differs, or a comment. Unless noted, calls come from the whole dose curve; as a rule, active = well fitted curve in the direction sought with a large enough effect; inconclusive = small, poorly fitted or top-dose-only effect, or another doubt; inactive = no such curve, though single readings can be large; an effect the other way counts as inactive or inconclusive.

SMILES | HTT ATP protect | IMPase Li cell | PNC assembly inh | NPSR antag | HttQ103 aggreg | IMPase cell inh
O=C(O)c1ccc(N2C(=O)/C(=C\c3ccccc3)N=C2c2ccccc2)cc1 | 5%[10 µM] | x | x | 6.3µM* | -23%[9.22 µM] | x
C=CCn1c(-c2ccc(OC)cc2)nc2ccccc21 | -28%[10 µM] | 32%[38.3 µM] | -2 | -24%[46.1 µM] | 11µM* | -2
CN(C)C(=O)CSc1nnc(-c2ccc(F)cc2)c2ccccc12 | -1%[10 µM] | x | x | -4%[7.67 µM] | -8%[9.22 µM] | x
COC(=O)Cn1c(=NC(=O)c2ccc([N+](=O)[O-])s2)sc2cc(Br)ccc21 | 1%[10 µM] | -3% | -93* | -18% | 2% | x
C=C1C(C(=O)Nc2ccccc2)C1C(=O)Nc1ccccc1 (stereo not drawn) | -7%[10 µM] | x | x | -4%[7.67 µM] | -5%[9.22 µM] | x
CCCn1cc(CN2CCN(Cc3ccc(C)o3)C(CCO)C2)c(C)n1 (stereo not drawn) | u | 0% | x | 5% | -2%[9.22 µM] | x
CCCC1O[C@@H]2C[C@H]3[C@@H]4CCC5=CC(=O)C=C[C@]5(C)C4[C@@H](O)C[C@]3(C)[C@]2(C(=O)CO)O1 (stereo partly drawn) | x | -12% | x | u | x | x
NC(=S)c1cc2ccc(O)cc2oc1=O | -45% | 3.2µM* | 9 | 5µM* | -15% | u
CCOc1ccc(S(=O)(=O)Nc2cc(Cl)ccc2O)cc1 | 16%[10 µM] | 30%[38.3 µM] | -8 | -19%[46.1 µM] | 22µM* | -4
COc1ccc(N2C3=C(CC4=C2CC(C)(C)CC4=O)C(=O)CC(C)(C)C3)cc1 | -94% | 14%[38.3 µM] | 31 | 2µM* | 16%[9.22 µM] | 7
Cc1ccc(OCC(=O)N2CCOCC2)c([N+](=O)[O-])n1 | 23%[10 µM] | x | x | 5% | 20%[9.22 µM] | x
Cc1cc(C(=O)O)cc(S(=O)(=O)N2CCOCC2)c1C | -7%[10 µM] | 19%[38.3 µM] | -87* | -5%[46.1 µM] | 3% | 22[1.84 µM]
COc1ccc2nc(SC)c(C#N)cc2c1 | 2%[10 µM] | 11µM* | x | u | 2%[9.22 µM] | x
N#CC1=C(N)Oc2cc(O)c(C=Nc3ccccc3)cc2C1c1ccccc1 (stereo not drawn) | 7%[1.9 µM] | -2% | 19 | u | 1.6µM* | -3
Nc1ccc(C(=O)Oc2ccccc2)c(O)c1 | -320% | 0% | x | x | 28% | x
C[C@@H](CN(C)C)CN1c2ccccc2CCc2ccccc21 | -14%[40.3 µM] | 25% | x | x | 0%[20.6 µM] | 18[20.6 µM]
CC(=O)OCC(=O)[C@@]1(O)[C@H](C)C[C@@H]2[C@H]3CCC4=CC(=O)C=C[C@]4(C)[C@]3(F)[C@@H](O)C[C@@]21C | -80%[17.1 µM] | 18% | x | x | 12%[20.6 µM] | 4[20.6 µM]
FC(F)(F)c1nnc2c(Sc3ccc(Cl)cc3)nc3ccccc3n12 | 14% | 18µM* | u | u | 26% | 7
COc1cccc(-c2oc3ccc(C)cc3c(=O)c2O)c1 | x | x | x | x | x | -8
Nc1ncc(Br)cc1S(=O)(=O)NCCC(=O)N1CCN(c2ccccn2)CC1 | x | 23% | -113* | 4% | -9% | x
O=C(C1CCN(S(=O)(=O)c2cccnc2)CC1)N1CCN(c2ccccc2Cl)CC1 | 4% | -4%[38.3 µM] | 33 | -27%[46.1 µM] | -27% | 17
O=C(CCCC(=O)N(CC(=O)NC1CCCC1)C1CCCC1)Nc1ccccn1 | -1%[10 µM] | -11%[38.3 µM] | -123* | -11%[7.67 µM] | -16% | 11
COc1cccc(C2C(C(=O)c3cc4ccccc4o3)=C(O)C(=O)N2c2cc(C)on2)c1OC (stereo not drawn) | -12%[0.074 µM] | 11µM* | 19 | 3.2µM* | -5% | u
CCCCNC(=O)Nc1ncn[nH]1 | 7%[10 µM] | x | x | -8% | -15%[9.22 µM] | x
CC(C)CCOCc1nc2sc3c(c2c(=O)[nH]1)CCC(C)C3 (stereo not drawn) | -5% | 7%[38.3 µM] | -13 | -13%[46.1 µM] | 8% | 3
SMILES | HTT ATP protect | IMPase Li cell | PNC assembly inh | NPSR antag | HttQ103 aggreg | IMPase cell inh
COc1ccc(-c2nc(NC(=O)c3ccc(OCC(=O)N4CCOCC4)c(OC)c3)sc2C)cc1 | -4%[10 µM] | 8% | 35 | -9% | -1% | x
O=C(Cc1ccc(F)cc1)N1CCN=C1SCc1ccc([N+](=O)[O-])cc1 | 1%[10 µM] | 9% | 33 | -27% | 22% | -3
O=S(=O)(NCc1ccccn1)c1cccc2cccnc12 | -7% | x | x | x | x | x
CCN(CC)S(=O)(=O)c1ccc(C(=O)Nc2nnc(COC)o2)cc1 | -41% | -7% | x | -1% | 5% | x
CC(C)(C)OC(=O)N1CCC(c2cc(=O)n3[nH]c(-c4ccc(Cl)cc4)cc3n2)CC1 | -40% | -8%[38.3 µM] | -84* | 0%[46.1 µM] | -1% | 0
CC(C)(C)NC(=O)CN(CCc1ccccc1)C(=O)c1csnn1 | 18%[10 µM] | 5% | x | -6% | 3%[9.22 µM] | x
C(=N\Nc1nc(Nc2ccccc2)nc(Nc2ccccc2)n1)/c1ccncc1 | x | 2% | x | 3% | x | x
CCOc1ccccc1Nc1nc2ccccc2nc1NS(=O)(=O)c1ccc(Cl)cc1 | x | x | x | x | x | 2
CCOc1ccccc1NC(=O)CN(Cc1ccccc1)S(C)(=O)=O | -2%[10 µM] | 24%[38.3 µM] | -94* | -17%[46.1 µM] | -17% | -1[1.84 µM]
O=C(NCC1CCCO1)c1ccc(C(=O)NCC2CCCO2)cc1 (stereo not drawn) | -2%[10 µM] | 1% | 13 | -1%[46.1 µM] | -33% | -4
CCCCOc1ccc(/C=C/C(=O)OCC(=O)NC(=O)NCC(C)C)cc1OCC | 0%[1.9 µM] | -7% | -112* | -6% | -8% | 2
C=CCn1c(SCC(=O)c2ccc(OC)cc2)nnc1-c1cc2cccc(OC)c2o1 | -11% | -5%[38.3 µM] | -123* | u | 4% | 6
COCCCn1c(SCC(=O)NC2CCCC2)nnc1-c1ccco1 | 10% | 2%[38.3 µM] | -107* | -6%[46.1 µM] | -4% | -8
C[C@@H]1CC[C@H]2[C@H](C)[C@H]3CC[C@H]4C5[C@@H](O)CC6=CC(=O)CC[C@]6(C)[C@H]5C[C@H]4C3C(=O)N2C1 (stereo partly drawn) | 9% | 17% | x | x | x | x
CC[C@H](C)N(C)C(=O)c1cc2ccccc2c(-c2ccccc2Cl)n1 | 19% | 16% | x | x | x | 6
